Compounds without any hit were thinned out: in the full panel of roughly 83,000, 20% have a hit.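 Interpretation: 100, growth as untreated; towards 0, rising growth inhibition; 0, no net growth; 0 to -100, cell death. Compounds scoring below 10 were considered active.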 A number with no mark means an inactive call. Active and inactive are the calls of the source.
Tests used:
Test in all cases: NCI-60 one-dose screen, 48 h (100 = growth as untreated, 0 = no growth, -100 = all killed)
Conditions in all cases: 10 µM unless noted
[1] = tested on: NCI-H23 lung
[2] = tested on: NCI-H226 lung
[3] = tested on: NCI-H322M lung
[4] = tested on: HOP-62 NSCLC
[5] = tested on: NCI-H460 lung
[6] = tested on: HOP-92 NSCLC
[7] = tested on: NCI-H522 lung
[8] = tested on: A549/ATCC NSCLC
[9] = tested on: 786-0 renal
[10] = tested on: COLO 205 colon

| Structure (SMILES) | growth [1] | growth [2] | growth [3] | growth [4] | growth [5] | growth [6] | growth [7] | growth [8] | growth [9] | growth [10] |
| --- | --- | --- | --- | --- | --- | --- | --- | --- | --- | --- |
| CNC(=O)c1cc(Oc2ccc(NC(=O)Nc3cc(C(C)(C)C)nn3-c3ccc4ncccc4c3)c(F)c2)ccn1 | -49.5% (active) | -15.9% (active) | -17.8% (active) | -41.4% (active) | -40.8% (active) | -10.8% (active) | -47.7% (active) | -16.1% (active) | -16.7% (active) | -78.1% (active) |
| O=C(Nc1nc2cccc(-c3ccc(CN4CCS(=O)(=O)CC4)cc3)n2n1)C1CC1 | 65.2% | 55.9% | 87.6% | 57.3% | 5.79% (active) | 96.3% | 6.67% (active) | 60.1% | 85.5% | 59.5% |
| Cc1ccc(NC(=O)NC(=O)CSc2nc3ccccc3nc2C)cc1 | 42.6% | 59.4% | 95.1% | 45% | 64.9% | 36.1% | 40.8% | 70.2% | -16.3% (active) | 81.1% |
| CC(C)(C)c1ccc(Cn2cc(CSc3nc4ccccc4s3)nn2)cc1 | 90.4% | 83% | 86.2% | 87.6% | 103% | 80.6% | 84.4% | 83.5% | 96.2% | 102% |
| Cc1ccc(Nc2nccc(N(C)c3ccc4c(C)n(C)nc4c3)n2)cc1S(N)(=O)=O | 15.6% | 27.5% | 7.5% (active) | 12.4% | 21.5% | -56.2% (active) | 10.7% | 5.92% (active) | 35.7% | -10.3% (active) |
| Cn1cc(-c2ncnc3ccc(-c4cnc(Cl)c(NS(C)(=O)=O)c4)cc23)c2ccccc21 | 29.7% | 16.4% | 0.878% (active) | 16.2% | 8.88% (active) | -8.63% (active) | 17% | 6.57% (active) | 12% | 16.4% |
| COC(=O)CCCNc1c(-c2c(O)c(O)cc3c(O)c(-c4c(C)cc5c(-c6nc7ccccn7c6NCCCC(=O)OC)c(O)c(O)cc5c4O)c(C)cc23)nc2ccccn12 | 6.48% (active) | 64.8% | 93.2% | 37.1% | 6.59% (active) | 55.3% | 1.98% (active) | 23.4% | 67.6% | 87% |
| N[C@@H]1CCCN(c2c(/C=C3\SC(=O)NC3=O)cccc2-c2ccccc2)C1 | 66% | 59.1% | 64.3% | 1.79% (active) | 75.9% | 27.9% | 49.7% | 52.6% | 82.8% | 45.4% |
| Cc1cc(Nc2nc(N[C@@H](C)c3ncc(F)cn3)ncc2Cl)n[nH]1 | 69.9% | 46.8% | 52.8% | 60.3% | 81.6% | 108% | 68.3% | 66.2% | 73.8% | 44.1% |
| C=C1[C@@H](O)C[C@H]2C(C)(C)C[C@H](Cl)C[C@]2(C)[C@H]1C[C@H](O)[C@H]1CC(=O)NC1=O | -36.2% (active) | -25.8% (active) | -8.41% (active) | -38.4% (active) | -11.5% (active) | -13.5% (active) | -36.8% (active) | -14.1% (active) | -33.2% (active) | -62.5% (active) |
| CCCCN1C(=O)c2cccc3c(-c4ccc5c(c4)ncn5C4CCCCC4)ccc(c23)C1=O | 96% | 101% | 101% | 85.2% | 110% | 94.6% | 69.6% | 90.8% | 106% | 94% |
| Cc1ccc(C(=O)Nc2ccc(CN3CCN(C)CC3)c(C(F)(F)F)c2)cc1C#Cc1cnc2cccnn12 | -84.8% (active) | -96.8% (active) | -98.8% (active) | -93.6% (active) | -83.3% (active) | -74.1% (active) | -86.6% (active) | -95.1% (active) | -91% (active) | -88.2% (active) |
| COc1cc2c3c(c1)nc(C)n3CCC2 | 98.4% | 91.1% | 108% | 90.7% | 104% | 94.9% | 93.4% | 82% | 98.1% | 107% |
| CCCCCCCCCNCCCCCCCCC | 40.4% | 69.6% | 113% | 76.3% | 103% | 8.18% (active) | -3.05% (active) | 99.3% | 66.5% | -92.8% (active) |
| CC(=O)Nc1cccc(-n2c(=O)n(C3CC3)c(=O)c3c(Nc4ccc(I)cc4F)n(C)c(=O)c(C)c32)c1 | 17.1% | 49.5% | 10.9% | 19.5% | 56.1% | -27% (active) | 34.6% | 28.4% | 56.2% | -12.9% (active) |
| CCCC(=O)OCC1OC(n2cnc3c(=S)nc(N)[nH]c32)C(OC(=O)CCC)C1OC(=O)CCC (stereo not given) | 28.9% | 33.3% | 55.5% | 23.1% | 34.8% | 11% | -5.66% (active) | 92.4% | 21.5% | 79.2% |
| Cc1cc(N2CCCC2)nc(N(CCCNc2ccnc3cc(Cl)ccc23)Cc2ccc3c(c2)OCO3)n1 | 20.9% | 50.4% | 8.23% (active) | -17.4% (active) | 5.83% (active) | -36% (active) | -28.1% (active) | 13.2% | -88.8% (active) | -73.8% (active) |
| CN1CCN(c2nc(NCCNc3ccnc4cc(Cl)ccc34)c3ccccc3n2)CC1 | 44.9% | 62% | 21.3% | 13.7% | 11.6% | 53% | -20.2% (active) | 1.62% (active) | -33.3% (active) | -62.6% (active) |
| CCc1nc2cc(/C=C/C(=O)NO)c(F)cc2c(=O)n1CCc1ccccc1 | -5.22% (active) | 3.63% (active) | 20.5% | -4.23% (active) | 3.81% (active) | 7.39% (active) | 10.6% | -2.46% (active) | 0.452% (active) | -33.1% (active) |
| COc1cc2nc(Nc3cccc(Cl)c3)nc(N)c2cc1OC | 88.2% | 90.3% | 89.7% | 106% | 66.9% | 40.6% | 101% | 73.4% | 62% | -60.1% (active) |
| Cc1cccc(C)c1N1C(c2ccccc2)=NNC12C=CC(=O)c1c(O)cccc12 (stereo not given) | 30.6% | 94.6% | 99.3% | 39.4% | 98.2% | 115% | 54.6% | 62.4% | 105% | 97.7% |
| O=C(NO)c1ccc(Cn2c(=O)n(CCc3ccccc3)c(=O)c3ccccc32)cc1 | 8.96% (active) | 48.1% | 43.7% | 31.1% | 25.2% | 66.8% | 29.9% | 33.6% | 45% | 4.15% (active) |
| Ic1ccccc1-c1ccccc1 | 102% | 106% | 114% | 100% | 100% | 87.3% | 94.9% | 87.9% | 108% | 96.4% |
| COC(=O)CC[C@@H](C)[C@H]1CC[C@H]2C3CC[C@@H]4C[C@@H]5CC[C@]4(C)[C@@]3(O5)[C@H](Br)[C@@H](Br)[C@]12C (stereo not given in full) | 81.1% | 87.1% | 104% | 85.8% | 107% | 93.4% | 58% | 68.6% | 92.5% | 101% |
| Cc1cc(C(O)CN(C)C)cc2c1ccc1cc(C(C)C)ccc12 (stereo not given) | 30.1% | 33.6% | -10.1% (active) | 50.2% | -35.7% (active) | 5.86% (active) | -25% (active) | 32.9% | 14.5% | -78.1% (active) |
| COc1ccc(Cc2cc(-c3ccccc3C)n[nH]c2=O)cc1 | 98.6% | 87.3% | 129% | 97.8% | 105% | 22.7% | 105% | 99.9% | 105% | 100% |
| Cn1ccnc1C(=O)/C=C/c1ccc(CC(=O)Nc2ccc(S(F)(F)(F)(F)F)cc2)cc1 | -12.7% (active) | -15.3% (active) | -5.16% (active) | -73% (active) | -37.9% (active) | 5.09% (active) | -51.1% (active) | -33.7% (active) | -82.7% (active) | -55.2% (active) |
